Results filed as inconclusive are left out. Activity calls are given as the source filed them. Unless noted, calls follow the shape of the dose curve; as a rule, active = well fitted curve in the direction sought with a large enough effect; inconclusive = small, poorly fitted or top-dose-only effect, or another doubt; inactive = no such curve, though single readings can be large; an effect the other way counts as inactive or inconclusive.

Experimental findings from PubChem BioAssay (NCATS) are described below.

Assay [1] in a line: qHTS drug screen for cell cycle checkpoint inhibitors in PARPi-resistant BRCA-mutant ovarian cancer cell lines. (AID 1963452; calls by dose curve; also: potency is read from the fitted curve at half-maximal effect). As to conditions: PEO1/OlaR viability, CellTiter-Glo luminescence, 96 h; for Z-AUC: stronger effect = lower value. In short, it runs like this:
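PEO1, PEO4 and PEO1/OlaR ovarian cancer cells, 600 per well, exposed 96 h at 37C to a dilution series. Viability read by CellTiter-Glo luminescence, normalized to DMSO and empty wells; activity summarized as Z-AUC.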
(In general: Quantitative high-throughput screening tests each substance at several concentrations.)

Assay [2] deals with Cytochrome P450 3A4 (Homo sapiens) (UniProt P08684). The experiment in a line: qHTS for inhibitors of CYP3A4 against the NCATS DSHEA and TCM libraries (AID 1919971).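 Also: % is scaled to controls: 0 for no effect and ±100 for the full control effect; inhibition lowers luminescence from luciferin made by CYP3A4.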 The following applies: recombinant CYP3A4 enzyme activity, luminescence qHTS; series mostly up to 34.1 µM. In short, it runs like this: (§1)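 Concentration-response screening with isoform-matched pro-luciferin substrates. The CYP reaction was initiated by NADPH regenerating solution and ran 30-45 min in darkness at room temperature.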

In assay [3] the target is Cytochrome P450 2D6 (Homo sapiens) (UniProt P10635). The assay is described as follows: qHTS for inhibitors of CYP2D6 against the NCATS DSHEA and TCM libraries (AID 1919972). Also: % is scaled to controls: 0 for no effect and ±100 for the full control effect. As to conditions: CYP2D6 enzymatic inhibition, luminescence qHTS; series mostly up to 34.1 µM. In short, it runs like this: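 CYP2D6 enzyme with pro-luciferin substrate in manufacturer buffer (typically 100 mM KPO4), preincubated 15 min RT with substances (most at 19.5 nM upward); NADPH regeneration system (1x) started 30–45 min RT reaction; P450-Glo luminescence read after 30 min; quinidine as intraplate control.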

Assay [4] deals with Cytochrome P450 2C9 (Homo sapiens) (UniProt P11712). The experiment in a line: qHTS for inhibitors of CYP2C9 against the NCATS DSHEA and TCM libraries (AID 1919973).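 Also: luminogenic pro-luciferin CYP2C9 substrate turned into luciferin with NADPH regeneration; % is scaled to controls: 0 for no effect and ±100 for the full control effect.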 The following applies: recombinant CYP2C9 enzyme activity, luminescence; series mostly up to 34.1 µM. In short, it runs like this: as §1
Assay [5] addresses Cytochrome P450 2C19 (Homo sapiens) (UniProt P33261). The assay is described as follows: qHTS for inhibitors of CYP2C19 against the NCATS DSHEA and TCM libraries (AID 1919974).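 Also: luminescence from luciferin released by CYP2C19 oxidation of a pro-luciferin substrate.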 Also: potency is read from the fitted curve at half-maximal effect. The following applies: CYP2C19 enzyme inhibition, luminescence qHTS; series mostly up to 34.1 µM. In short, it runs like this:
as §1

Assay [6] in a line: KB-3-1 P-gp reporter qHTS against the NCATS DSHEA and TCM libraries (AID 1919975). Also: 0% is about no effect. As to conditions: KB-3-1 parental cells, CellTiter-Glo luminescence viability, 72 h; series mostly up to 26.1 µM. In short, it runs like this:
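Cell viability by CellTiter-Glo luminescence following ~72 h compound exposure (concentration-response). Uses parental, non-P-gp-overexpressing KB-3-1 line, 500 cells/well in DMEM/10% FBS, attached ~4 h before dosing.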

Assay [7] deals with Cytochrome P450 1A2 (Homo sapiens) (UniProt P05177). The experiment in a line: qHTS for inhibitors of CYPIA2 against the NCATS DSHEA and TCM libraries (AID 1919976).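 Also: light from luciferin formed by CYP1A2 from a pro-luciferin substrate; % is scaled to controls: 0 for no effect and ±100 for the full control effect.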 The following applies: recombinant CYP1A2 enzyme activity, luminescence; series mostly up to 37 µM. The method, boiled down:
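Enzyme and pro-luciferin substrate, or substrate alone as no-enzyme background, are pre-incubated with test samples for 15 min at room temperature. NADPH regeneration system (1x final) initiates a 30-45 min dark reaction; luciferase detection reagent follows before luminescence reading.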

Assay [8] is described as follows: qHTS Counterscreen for compound interference against the NCATS DSHEA and TCM libraries (AID 1919978).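 Also: compounds preincubated with 1 µM D-luciferin or buffer before detection reagent; % of control where 0% means no effect.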 The following applies: firefly luciferase detection reagent interference, luminescence. In short, it runs like this:
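With 1 uM D-luciferin or phosphate buffer only, compounds at final 19.5 nM–39.8 uM were incubated for 15 min at room temperature. Luciferase detection reagent was then added, and luminescence was measured after a further 30 min at room temperature.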

A short description of assay [9]: Dual reporter qHTS for agonist of Pregnane X Receptor (hPXR) against the NCATS DSHEA and TCM libraries: Fluorescence readout (AID 1920058). Also: 0% is about no effect. As to conditions: PXR dual reporter cells; series mostly up to 40 µM. In short, it runs like this: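 Cells were plated at 2000 per well and allowed to attach for 5 h. Test substances were pinned in and incubated roughly 24 h. CellTiter-Fluor was then added and fluorescence measured after 1 h.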

For assay [10], the target named is Nuclear receptor subfamily 1 group I member 2 (Homo sapiens) (UniProt O75469). The experiment in a line: Dual reporter qHTS for agonist of Pregnane X Receptor (hPXR) against the NCATS DSHEA and TCM libraries: Luminescence readout (AID 1920059). Also: 0% is about no effect. The following applies: hPXR dual reporter cells, luciferase luminescence agonist; series mostly up to 40 µM. In short, it runs like this:
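Luminescent PXR reporter read (ONE-Glo) after a CellTiter-Fluor viability read, following 24 h, 37C treatment of HepG2 cells stably carrying hPXR-Luc.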

Assay [11] shares this target. The experiment in a line: Dual reporter qHTS for antagonist of Pregnane X Receptor (hPXR) against the NCATS DSHEA and TCM libraries: Luminescence Readout (AID 1920060).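 Also: HepG2 cells carrying hPXR luciferase reporter stimulated with rifampicin at 2 µM; 0% is about no effect.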 As to conditions: hPXR dual reporter cells, luciferase luminescence, antagonist mode; series mostly up to 40 µM. In short, it runs like this:
(§2)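 Antagonist mode: rifampicin 2 uM final co-added with compounds to hPXR-LucHepG2 cells for 24 h at 37C. Viability by CellTiter-Fluor, Ex/Em 405/540 nm, 1 h; reporter by ONE-Glo luminescence.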

The nature of assay [12]: Dual reporter qHTS for antagonist of Pregnane X Receptor (hPXR) against the NCATS DSHEA and TCM libraries: Fluorescence Readout (AID 1920061). Also: 0% is about no effect. The following applies: PXR dual reporter cells, antagonist mode; series mostly up to 40 µM. The method, boiled down: as §2
The nature of assay [13]: qHTS profiling for inhibitors of Plasmodium falciparum proliferation (AID 504749).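 Also: 0% = DMSO vehicle and full inhibition = artemisinin control; nearly all actives have a fitted effect of over 60% in size.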 The following applies: P. falciparum in erythrocytes, SYBR Green DNA, 72 h, at 28.7 µM (top of the series). The method, boiled down:
(§3)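 SYBR Green fluorescence of parasite DNA, read after lysis and overnight dark incubation, measured growth over 72 h in erythrocyte culture at 0.3% parasitemia and 2.5% hematocrit. Data normalised to DMSO and 0.29 uM artemisinin, with plate-drift correction.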

In another assay the test system is 3D7. The assay is described as above. As to conditions: P. falciparum in erythrocytes, SYBR Green DNA, 72 h; series mostly up to 28.7 µM. The method, boiled down: as §3
A further assay deals with 7G8. Described as above. As to conditions: P. falciparum in erythrocytes, SYBR Green DNA, 72 h; series mostly up to 28.7 µM. In short, it runs like this: as §3
In a further assay the test system is AA1029. Described as above. As to conditions: P. falciparum in erythrocytes, SYBR Green DNA, 72 h; series mostly up to 28.7 µM. The method, boiled down:
as §3

In a further assay the test system is AS120. Described as above. As to conditions: P. falciparum in erythrocytes, SYBR Green DNA, 72 h; series mostly up to 28.7 µM. The method, boiled down:
as §3

For another assay, the system named is ATS189. Described as above. The following applies: P. falciparum in erythrocytes, SYBR Green DNA, 72 h; series mostly up to 28.7 µM. In short, it runs like this:
as §3

For the next assay, the system named is ATS95. The description is as above. The following applies: P. falciparum in erythrocytes, SYBR Green DNA, 72 h; series mostly up to 28.7 µM. The method, boiled down: as §3
A further assay relates to C2A. The assay is described as above. The following applies: P. falciparum in erythrocytes, SYBR Green DNA, 72 h; series mostly up to 28.7 µM. In short, it runs like this: as §3
The mark [14] stands for this setting: measured here: PEO1 parental Z-AUC.

Chain of Nuclear receptor subfamily 1 group I member 2 (Homo sapiens) (O75469 whole entry, looked up): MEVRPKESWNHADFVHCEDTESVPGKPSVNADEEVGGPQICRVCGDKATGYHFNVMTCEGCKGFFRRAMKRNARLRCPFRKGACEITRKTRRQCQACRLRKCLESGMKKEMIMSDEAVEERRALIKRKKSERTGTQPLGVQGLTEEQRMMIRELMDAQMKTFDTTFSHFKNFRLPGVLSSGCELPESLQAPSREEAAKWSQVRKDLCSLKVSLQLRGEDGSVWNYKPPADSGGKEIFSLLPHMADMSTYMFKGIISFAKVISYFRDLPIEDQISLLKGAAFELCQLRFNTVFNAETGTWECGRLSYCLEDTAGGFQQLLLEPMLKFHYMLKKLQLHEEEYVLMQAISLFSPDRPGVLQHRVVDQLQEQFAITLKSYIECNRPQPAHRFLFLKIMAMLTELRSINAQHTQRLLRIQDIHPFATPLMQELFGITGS
Chain of Cytochrome P450 3A4 (Homo sapiens) (P08684 whole entry, looked up, canonical isoform): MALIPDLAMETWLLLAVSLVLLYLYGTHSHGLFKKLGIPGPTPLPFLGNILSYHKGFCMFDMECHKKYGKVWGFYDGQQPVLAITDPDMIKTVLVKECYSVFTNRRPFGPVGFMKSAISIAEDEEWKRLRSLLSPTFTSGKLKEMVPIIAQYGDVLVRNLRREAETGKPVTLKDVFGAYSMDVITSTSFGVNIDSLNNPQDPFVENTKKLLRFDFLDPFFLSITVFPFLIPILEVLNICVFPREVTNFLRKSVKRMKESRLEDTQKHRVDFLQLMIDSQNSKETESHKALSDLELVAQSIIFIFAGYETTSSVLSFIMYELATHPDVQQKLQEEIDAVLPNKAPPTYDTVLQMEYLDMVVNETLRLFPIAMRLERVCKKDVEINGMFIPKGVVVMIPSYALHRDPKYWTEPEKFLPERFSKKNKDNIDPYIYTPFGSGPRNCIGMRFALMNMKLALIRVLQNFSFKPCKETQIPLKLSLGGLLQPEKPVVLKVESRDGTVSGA
Chain of Cytochrome P450 2C19 (Homo sapiens) (P33261 whole entry, looked up): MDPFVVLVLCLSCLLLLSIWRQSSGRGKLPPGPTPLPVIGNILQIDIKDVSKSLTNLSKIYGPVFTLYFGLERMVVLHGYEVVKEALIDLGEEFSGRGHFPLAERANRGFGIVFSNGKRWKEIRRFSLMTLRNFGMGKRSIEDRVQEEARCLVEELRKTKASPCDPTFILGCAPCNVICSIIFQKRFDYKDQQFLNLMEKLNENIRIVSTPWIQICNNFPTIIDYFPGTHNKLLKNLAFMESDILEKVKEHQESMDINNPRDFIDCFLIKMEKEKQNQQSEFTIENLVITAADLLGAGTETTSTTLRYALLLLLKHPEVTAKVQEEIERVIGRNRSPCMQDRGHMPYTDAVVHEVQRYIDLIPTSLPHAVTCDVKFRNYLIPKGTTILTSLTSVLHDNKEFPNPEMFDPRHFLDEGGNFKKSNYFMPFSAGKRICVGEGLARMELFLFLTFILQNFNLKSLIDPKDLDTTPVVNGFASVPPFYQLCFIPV
Chain of Cytochrome P450 2D6 (Homo sapiens) (P10635 whole entry, looked up): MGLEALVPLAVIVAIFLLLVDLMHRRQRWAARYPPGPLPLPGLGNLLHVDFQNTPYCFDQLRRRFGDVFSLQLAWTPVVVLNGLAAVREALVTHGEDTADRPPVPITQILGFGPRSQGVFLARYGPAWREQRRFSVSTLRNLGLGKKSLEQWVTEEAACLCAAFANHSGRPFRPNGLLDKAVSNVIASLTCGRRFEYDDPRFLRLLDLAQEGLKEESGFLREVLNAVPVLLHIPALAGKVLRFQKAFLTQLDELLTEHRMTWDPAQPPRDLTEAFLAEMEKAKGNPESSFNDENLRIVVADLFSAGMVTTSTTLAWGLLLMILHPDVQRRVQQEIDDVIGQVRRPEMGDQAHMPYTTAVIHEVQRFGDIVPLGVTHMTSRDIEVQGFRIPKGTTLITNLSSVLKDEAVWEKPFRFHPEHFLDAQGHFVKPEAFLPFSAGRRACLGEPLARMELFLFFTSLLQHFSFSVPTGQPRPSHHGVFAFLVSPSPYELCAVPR
Chain of Cytochrome P450 1A2 (Homo sapiens) (P05177 whole entry, looked up): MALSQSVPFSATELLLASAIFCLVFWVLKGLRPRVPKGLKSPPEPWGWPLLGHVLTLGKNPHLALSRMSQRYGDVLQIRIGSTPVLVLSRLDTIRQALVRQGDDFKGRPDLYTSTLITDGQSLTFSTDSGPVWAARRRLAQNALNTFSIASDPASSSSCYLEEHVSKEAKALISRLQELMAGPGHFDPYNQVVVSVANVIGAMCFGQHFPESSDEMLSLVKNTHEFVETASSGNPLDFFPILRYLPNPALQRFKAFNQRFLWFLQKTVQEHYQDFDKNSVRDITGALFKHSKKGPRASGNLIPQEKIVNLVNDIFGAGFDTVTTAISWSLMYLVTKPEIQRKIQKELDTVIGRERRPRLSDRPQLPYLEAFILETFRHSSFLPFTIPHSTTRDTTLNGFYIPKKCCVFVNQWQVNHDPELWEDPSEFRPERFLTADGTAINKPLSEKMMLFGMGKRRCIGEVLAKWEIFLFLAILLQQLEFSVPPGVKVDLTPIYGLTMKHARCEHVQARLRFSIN
Chain of Cytochrome P450 2C9 (Homo sapiens) (P11712 whole entry, looked up): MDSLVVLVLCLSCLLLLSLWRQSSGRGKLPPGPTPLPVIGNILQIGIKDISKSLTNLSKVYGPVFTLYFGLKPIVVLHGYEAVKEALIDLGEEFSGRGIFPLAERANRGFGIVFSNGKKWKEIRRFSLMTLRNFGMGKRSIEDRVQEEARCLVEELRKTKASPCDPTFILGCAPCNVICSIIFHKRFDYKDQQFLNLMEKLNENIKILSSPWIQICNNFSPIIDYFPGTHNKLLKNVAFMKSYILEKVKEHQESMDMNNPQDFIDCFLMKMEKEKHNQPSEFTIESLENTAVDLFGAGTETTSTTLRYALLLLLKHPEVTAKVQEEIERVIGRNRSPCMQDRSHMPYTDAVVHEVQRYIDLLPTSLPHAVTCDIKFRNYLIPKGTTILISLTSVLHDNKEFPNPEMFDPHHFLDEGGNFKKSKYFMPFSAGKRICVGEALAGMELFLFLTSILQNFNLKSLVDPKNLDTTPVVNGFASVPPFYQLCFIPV

Regarding `O=C(C1CC1)N1CC[C@@H](Cc2n[nH]c(=O)n2-c2ccc(-c3ccc4occc4c3)cc2)C1`, the Z-AUC is 1.31 (inactive) in assay [1], 0.792 in assay [1] (setting [14]) and 0.425 in assay [1] (measured here: PEO4 Z-AUC).

Consider `Cc1c(-c2ccnn2C)cc(C(=O)NCc2ccc(S(C)(=O)=O)cn2)c(=O)n1-c1cccc(C(F)(F)F)c1`, for which the Z-AUC in assay [1] was -0.519 (inactive); in [1] (setting [14]) it was -0.353; in assay [1] (measured here: PEO4 Z-AUC) it was -0.364.

For `CCCCCCCC(=O)O`, the result in assay [2], in [3], in assay [6], in assay [7], in assay [9] and in [10] was inactive. In addition, the result in assay [11] and in assay [12] was inactive. The Potency result (in assay [4]; in [5]; in the assay with 3D7; in the assay with 7G8; in the assay on AA1029; in the assay with AS120) was “inactive” in each case. The Potency entry in the assay on ATS189, in the assay on ATS95 and in the assay on C2A was “inactive” throughout. The max response in [8] is 5.32% (inactive). In addition, the activity, negative = inhibition in assay [13] (parasite line A) was 5.42% (inactive); in assay [13] (parasite line B), 9% (inactive).

As to `NC1CCC(N[C@@H]2C[C@H]2c2ccccc2)CC1` (some centres not stated), the Z-AUC in assay [1] is -1.43 (inactive); in [1] (setting [14]) it was -0.571; in assay [1] (measured here: PEO4 Z-AUC) it was -0.668.

For `CC1=CCC(C(C)(C)O)CC1` (configuration not stated), the result in assay [2], in [3], in [6], in [9], in [10] and in [11] was inactive. In assay [12], the compound was classed as inactive. Further, the Potency in [5] is 3550 nM (active). In addition, the max response in assay [8] was -0.821% (inactive). The activity, negative = inhibition in assay [13] (parasite line A) is 7.42% (inactive); in [13] (parasite line B), 12.4% (inactive). The Potency result in the assay with 3D7, in the assay with 7G8, in the assay with AA1029, with AS120, with ATS189 and in the assay with ATS95 was “inactive” throughout. Further, the Potency result with C2A was “inactive”.

Regarding `COc1cc2c(Nc3ccc(Cl)c(Cl)c3F)ncnc2cc1OCC1C[C@@H]2CN(C)C[C@@H]2C1` (some centres not stated), the Z-AUC in assay [1] was -0.294 (inactive); in [1] (setting [14]) it was -0.529; in [1] (measured here: PEO4 Z-AUC), -0.609.

Take `CNC(=O)c1ccc(Nc2ncc(C(F)(F)F)c(NCc3nccnc3N(C)S(C)(=O)=O)n2)cc1`: the figures for the Z-AUC in assay [1], in assay [1] (setting [14]) and in assay [1] (measured here: PEO4 Z-AUC) were -0.202 (inactive), 0.488 and -0.174, respectively.

In the case of `COc1cc2c(cc1O)CCN[C@]21CS[C@@H]2c3c(OC(C)=O)c(C)c4c(c3[C@H](COC1=O)N1[C@@H]2[C@H]2c3c(cc(C)c(OC)c3O)C[C@@H]([C@@H]1O)N2C)OCO4`, in [1], the Potency was 39.9 nM (active). For the same compound, the Z-AUC in [1] (setting [14]) was -2.17; in assay [1] (measured here: PEO4 Z-AUC), -1.65.

For `O=C(O)c1ccc(CCCc2ccc(OCCc3ccc(F)cc3)cc2)o1`, the Z-AUC in [1] is 0.294 (inactive); in assay [1] (setting [14]), 0.863; in [1] (measured here: PEO4 Z-AUC) it was 0.926.

In the case of `NS(=O)(=O)OC[C@@H]1C[C@@H](n2ccc3c(N[C@H]4CCc5ccccc54)ncnc32)C[C@@H]1O`, the Potency in assay [1] was 347 nM (active). The Z-AUC in assay [1] (setting [14]) is -1.6; in [1] (measured here: PEO4 Z-AUC) it was -1.88.
